# Test results from publication PMC7862700, “An all-to-all approach to the identification of sequence-specific readers for epigenetic DNA modifications on cytosine”.
# Experiments:
# Experiment in all cases: DAPPL (digital affinity profiling via proximity ligation, sequencing); 10 mM Tris-HCl pH 7.5, 50 mM NaCl, 1 mM DTT, 4% glycerol, room temperature, 30 min; GST-TFs on glutathione beads, 16-mer random dsDNA library, 0.1% formaldehyde crosslink after washing; high values mean tight binding
# FEV = target: T1, FEV (Homo sapiens, UniProt Q99581 1-238); details: protein: recombinant; tags: N-terminal GST; dsDNA, one strand shown
# T1 sequence: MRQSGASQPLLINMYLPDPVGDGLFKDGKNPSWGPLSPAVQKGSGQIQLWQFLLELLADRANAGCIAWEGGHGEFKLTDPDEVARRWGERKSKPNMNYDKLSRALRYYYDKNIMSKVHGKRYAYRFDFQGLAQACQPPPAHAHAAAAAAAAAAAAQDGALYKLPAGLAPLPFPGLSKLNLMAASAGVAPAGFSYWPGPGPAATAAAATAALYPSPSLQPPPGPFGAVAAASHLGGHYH
# Summary of the method: (§1)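 Pools were built from human transcription factors expressed in yeast as GST fusions, captured on glutathione beads and DNA-barcoded, along with a tag-only sample. Incubation with 200 nmole of a 16-mer random double-stranded DNA library lasted 30 min at room temperature in Tris/NaCl/DTT/glycerol buffer, and was followed by washing, 0.1% formaldehyde crosslinking, proximity ligation, PCR amplification and Illumina NextSeq500 sequencing. Binding signal is the quotient of each hexamer's read frequency for a factor and its frequency for the tag-only sample.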
# ETV5 = ETV5 (Homo sapiens, UniProt P41161 1-510); details: protein: recombinant; tags: N-terminal GST; dsDNA, one strand shown
# Summary of the method: as §1
# HSF1 = HSF1 (Homo sapiens, UniProt Q00613 1-529); details: protein: recombinant; tags: N-terminal GST; chain copies: 3; dsDNA, one strand shown
# Summary of the method: as §1
# SPIC = target: T2, SPIC (Homo sapiens, UniProt Q8N5J4 1-248); details: protein: recombinant; tags: N-terminal GST; dsDNA, one strand shown
# T2 sequence: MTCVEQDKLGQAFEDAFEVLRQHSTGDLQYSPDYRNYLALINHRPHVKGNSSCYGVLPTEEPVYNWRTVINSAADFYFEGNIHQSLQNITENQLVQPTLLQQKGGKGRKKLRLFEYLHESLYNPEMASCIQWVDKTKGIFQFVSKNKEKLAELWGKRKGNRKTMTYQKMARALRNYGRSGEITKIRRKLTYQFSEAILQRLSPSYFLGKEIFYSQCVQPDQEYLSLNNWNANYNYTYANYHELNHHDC
# Summary of the method: as §1
# ELF4 = ELF4 (Homo sapiens, UniProt Q99607 1-663); details: protein: recombinant; tags: N-terminal GST; dsDNA, one strand shown
# Summary of the method: as §1
# ELK4 = target: T3, ELK4 (Homo sapiens, UniProt P28324-2 1-405); details: protein: recombinant; tags: N-terminal GST; dsDNA, one strand shown
# T3 sequence: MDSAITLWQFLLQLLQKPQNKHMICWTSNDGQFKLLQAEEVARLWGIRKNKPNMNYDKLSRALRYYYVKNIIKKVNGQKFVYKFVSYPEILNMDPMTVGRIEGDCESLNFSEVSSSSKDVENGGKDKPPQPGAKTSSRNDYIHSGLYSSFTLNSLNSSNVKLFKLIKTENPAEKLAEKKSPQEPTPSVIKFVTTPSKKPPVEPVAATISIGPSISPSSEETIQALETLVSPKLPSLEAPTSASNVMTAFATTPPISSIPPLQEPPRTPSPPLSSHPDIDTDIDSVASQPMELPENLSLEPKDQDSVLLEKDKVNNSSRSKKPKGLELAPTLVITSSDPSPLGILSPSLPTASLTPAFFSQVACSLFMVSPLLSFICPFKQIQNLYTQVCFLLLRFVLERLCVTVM
# Summary of the method: as §1
# ETV2 = target: T4, ETV2 (Homo sapiens, UniProt O00321 1-342); details: protein: recombinant; tags: N-terminal GST; dsDNA, one strand shown
# T4 sequence: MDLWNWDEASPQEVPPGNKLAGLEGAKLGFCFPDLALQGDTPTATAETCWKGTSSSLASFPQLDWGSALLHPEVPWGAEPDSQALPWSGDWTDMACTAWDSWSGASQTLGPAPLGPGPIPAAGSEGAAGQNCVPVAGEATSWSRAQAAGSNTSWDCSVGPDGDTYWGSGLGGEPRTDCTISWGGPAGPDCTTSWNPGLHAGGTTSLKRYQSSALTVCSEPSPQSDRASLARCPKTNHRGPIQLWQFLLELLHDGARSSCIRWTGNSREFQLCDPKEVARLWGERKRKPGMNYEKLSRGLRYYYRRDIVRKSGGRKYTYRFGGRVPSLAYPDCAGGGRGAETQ
# Summary of the method: as §1
# ELF3 = target: T5, ELF3 (Homo sapiens, UniProt P78545 1-371); details: protein: recombinant; tags: N-terminal GST; dsDNA, one strand shown
# T5 sequence: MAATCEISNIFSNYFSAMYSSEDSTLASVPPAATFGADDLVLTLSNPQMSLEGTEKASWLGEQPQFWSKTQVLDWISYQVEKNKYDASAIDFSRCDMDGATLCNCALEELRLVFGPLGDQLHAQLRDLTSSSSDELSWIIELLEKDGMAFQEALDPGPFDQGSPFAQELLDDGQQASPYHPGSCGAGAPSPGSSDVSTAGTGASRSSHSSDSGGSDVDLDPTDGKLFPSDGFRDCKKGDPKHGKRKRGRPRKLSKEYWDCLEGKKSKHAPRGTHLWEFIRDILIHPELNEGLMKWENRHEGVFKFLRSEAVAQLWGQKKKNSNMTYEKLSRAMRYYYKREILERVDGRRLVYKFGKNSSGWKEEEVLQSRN
# Summary of the method: as §1
# CRX = CRX (Homo sapiens, UniProt O43186 1-299); details: protein: recombinant; tags: N-terminal GST; dsDNA, one strand shown
# Summary of the method: as §1
# ETV1 = ETV1 (Homo sapiens, UniProt P50549 1-477); details: protein: recombinant; tags: N-terminal GST; dsDNA, one strand shown
# Summary of the method: as §1
# ERF = target: T6, ERF (Homo sapiens, UniProt P50548 1-548); details: protein: recombinant; tags: N-terminal GST; dsDNA, one strand shown
# T6 sequence: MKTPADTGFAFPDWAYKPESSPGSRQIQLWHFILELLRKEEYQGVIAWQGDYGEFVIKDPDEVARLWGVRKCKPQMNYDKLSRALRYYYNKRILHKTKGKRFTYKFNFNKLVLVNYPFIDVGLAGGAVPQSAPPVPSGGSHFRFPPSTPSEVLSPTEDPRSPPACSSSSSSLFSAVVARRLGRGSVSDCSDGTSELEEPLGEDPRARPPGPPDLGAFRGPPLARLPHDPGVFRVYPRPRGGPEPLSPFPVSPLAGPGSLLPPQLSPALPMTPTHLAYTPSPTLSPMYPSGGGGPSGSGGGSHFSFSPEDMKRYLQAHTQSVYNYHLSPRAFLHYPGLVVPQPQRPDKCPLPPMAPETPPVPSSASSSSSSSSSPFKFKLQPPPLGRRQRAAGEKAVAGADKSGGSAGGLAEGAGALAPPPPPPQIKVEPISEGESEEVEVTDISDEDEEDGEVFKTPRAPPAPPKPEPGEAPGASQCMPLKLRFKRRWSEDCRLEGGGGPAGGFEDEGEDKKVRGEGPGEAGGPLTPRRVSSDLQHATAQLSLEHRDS
# Summary of the method: as §1
# ETV3L = target: T7, ETV3L (Homo sapiens, UniProt Q6ZN32 1-361); details: protein: recombinant; tags: N-terminal GST; dsDNA, one strand shown
# T7 sequence: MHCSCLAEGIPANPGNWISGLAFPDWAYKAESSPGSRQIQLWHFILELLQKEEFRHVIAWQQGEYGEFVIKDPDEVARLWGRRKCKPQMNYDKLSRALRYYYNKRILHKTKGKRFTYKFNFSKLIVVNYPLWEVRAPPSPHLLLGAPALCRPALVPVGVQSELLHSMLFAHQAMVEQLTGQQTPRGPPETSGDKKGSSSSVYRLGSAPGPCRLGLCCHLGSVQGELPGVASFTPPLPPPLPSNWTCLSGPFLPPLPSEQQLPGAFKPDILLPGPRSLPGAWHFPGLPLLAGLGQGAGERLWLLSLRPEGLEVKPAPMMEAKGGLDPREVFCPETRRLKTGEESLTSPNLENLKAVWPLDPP
# Summary of the method: as §1
# ETS2 = target: T8, ETS2 (Homo sapiens, UniProt P15036 1-469); details: protein: recombinant; tags: N-terminal GST; dsDNA, one strand shown
# T8 sequence: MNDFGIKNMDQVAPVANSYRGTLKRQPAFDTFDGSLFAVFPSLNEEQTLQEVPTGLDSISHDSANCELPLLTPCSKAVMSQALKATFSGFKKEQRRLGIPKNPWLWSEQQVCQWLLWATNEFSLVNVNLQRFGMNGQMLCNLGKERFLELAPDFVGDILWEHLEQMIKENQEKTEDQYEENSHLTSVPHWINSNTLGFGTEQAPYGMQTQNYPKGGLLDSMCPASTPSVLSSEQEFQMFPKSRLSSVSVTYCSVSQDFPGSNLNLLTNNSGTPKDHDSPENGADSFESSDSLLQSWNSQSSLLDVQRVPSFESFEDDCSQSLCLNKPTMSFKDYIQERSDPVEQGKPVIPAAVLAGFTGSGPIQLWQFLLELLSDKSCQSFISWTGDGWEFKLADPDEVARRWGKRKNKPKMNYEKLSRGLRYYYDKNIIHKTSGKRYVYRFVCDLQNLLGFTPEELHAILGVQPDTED
# Summary of the method: as §1
# SPDEF = target: T9, SPDEF (Homo sapiens, UniProt O95238 1-335); details: protein: recombinant; tags: N-terminal GST; dsDNA, one strand shown
# T9 sequence: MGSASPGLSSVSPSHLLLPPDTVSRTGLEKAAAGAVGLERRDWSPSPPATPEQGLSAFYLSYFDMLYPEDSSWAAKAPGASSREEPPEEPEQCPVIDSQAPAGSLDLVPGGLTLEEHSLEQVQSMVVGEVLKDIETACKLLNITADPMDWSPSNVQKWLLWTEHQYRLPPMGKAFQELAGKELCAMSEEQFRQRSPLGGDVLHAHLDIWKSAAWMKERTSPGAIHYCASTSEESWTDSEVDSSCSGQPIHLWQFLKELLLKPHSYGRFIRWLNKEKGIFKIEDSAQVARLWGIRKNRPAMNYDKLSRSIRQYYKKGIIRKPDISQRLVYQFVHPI
# Summary of the method: as §1
# ETV7 = target: T10, ETV7 (Homo sapiens, UniProt Q9Y603 1-341); details: protein: recombinant; tags: N-terminal GST; dsDNA, one strand shown
# T10 sequence: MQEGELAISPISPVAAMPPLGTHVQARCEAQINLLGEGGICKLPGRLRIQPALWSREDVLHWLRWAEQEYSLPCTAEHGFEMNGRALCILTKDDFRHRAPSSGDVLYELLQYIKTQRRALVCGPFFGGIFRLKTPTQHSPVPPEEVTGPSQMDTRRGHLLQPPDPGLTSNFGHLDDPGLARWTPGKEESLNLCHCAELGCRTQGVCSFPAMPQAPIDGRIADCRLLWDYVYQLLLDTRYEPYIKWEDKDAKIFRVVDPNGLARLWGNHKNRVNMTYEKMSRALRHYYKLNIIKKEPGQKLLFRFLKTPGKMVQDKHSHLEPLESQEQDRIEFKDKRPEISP
# Summary of the method: as §1
# ELF5 = target: T11, ELF5 (Homo sapiens, UniProt Q9UKW6-2 1-255); details: protein: recombinant; tags: N-terminal GST; dsDNA, one strand shown
# T11 sequence: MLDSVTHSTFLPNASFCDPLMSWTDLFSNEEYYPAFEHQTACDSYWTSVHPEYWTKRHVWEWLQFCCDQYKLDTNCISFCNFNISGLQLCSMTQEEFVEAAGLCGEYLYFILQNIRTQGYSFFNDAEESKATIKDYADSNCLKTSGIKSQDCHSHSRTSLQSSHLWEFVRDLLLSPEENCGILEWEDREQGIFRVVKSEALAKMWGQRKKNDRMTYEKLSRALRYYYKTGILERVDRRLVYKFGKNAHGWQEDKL
# Summary of the method: as §1
# ETV3 = target: T12, ETV3 (Homo sapiens, UniProt P41162-2 1-143); details: protein: recombinant; tags: N-terminal GST; dsDNA, one strand shown
# T12 sequence: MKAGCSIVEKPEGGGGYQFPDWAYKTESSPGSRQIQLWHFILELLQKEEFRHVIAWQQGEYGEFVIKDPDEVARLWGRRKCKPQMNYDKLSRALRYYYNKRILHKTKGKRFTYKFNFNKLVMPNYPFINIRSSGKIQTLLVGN
# Summary of the method: as §1
# ETV6 = ETV6 (Homo sapiens, UniProt P41212 1-452); details: protein: recombinant; tags: N-terminal GST; dsDNA, one strand shown
# Summary of the method: as §1
# Sequence of CRX (O43186 whole entry): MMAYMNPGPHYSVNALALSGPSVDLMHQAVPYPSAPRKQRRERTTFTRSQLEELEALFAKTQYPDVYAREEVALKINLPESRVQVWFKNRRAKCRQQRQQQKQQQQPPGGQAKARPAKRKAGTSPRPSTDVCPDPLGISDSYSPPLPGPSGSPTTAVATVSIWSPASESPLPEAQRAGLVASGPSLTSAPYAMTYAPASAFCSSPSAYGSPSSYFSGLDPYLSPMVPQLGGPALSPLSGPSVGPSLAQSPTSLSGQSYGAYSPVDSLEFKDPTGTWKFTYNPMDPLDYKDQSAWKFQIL
# Sequence of ELF4 (Q99607 whole entry): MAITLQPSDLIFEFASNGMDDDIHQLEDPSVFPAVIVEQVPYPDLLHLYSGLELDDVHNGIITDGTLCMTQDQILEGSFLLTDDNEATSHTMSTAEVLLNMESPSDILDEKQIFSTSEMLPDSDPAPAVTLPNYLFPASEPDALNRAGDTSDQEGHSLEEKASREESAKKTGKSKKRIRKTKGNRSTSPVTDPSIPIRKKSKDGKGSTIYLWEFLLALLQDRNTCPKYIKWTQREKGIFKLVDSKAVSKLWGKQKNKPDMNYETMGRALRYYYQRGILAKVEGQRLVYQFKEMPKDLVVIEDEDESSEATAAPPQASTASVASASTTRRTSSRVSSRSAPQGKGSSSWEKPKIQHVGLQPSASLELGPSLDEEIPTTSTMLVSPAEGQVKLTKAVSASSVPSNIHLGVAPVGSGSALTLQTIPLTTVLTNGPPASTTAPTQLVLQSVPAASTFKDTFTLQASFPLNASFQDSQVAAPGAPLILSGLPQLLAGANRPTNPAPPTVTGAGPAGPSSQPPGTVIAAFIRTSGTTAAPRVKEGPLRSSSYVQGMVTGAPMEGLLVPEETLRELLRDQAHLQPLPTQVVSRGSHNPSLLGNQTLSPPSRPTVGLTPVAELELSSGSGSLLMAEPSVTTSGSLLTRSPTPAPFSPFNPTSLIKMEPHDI
# Sequence of ETV1 (P50549 whole entry): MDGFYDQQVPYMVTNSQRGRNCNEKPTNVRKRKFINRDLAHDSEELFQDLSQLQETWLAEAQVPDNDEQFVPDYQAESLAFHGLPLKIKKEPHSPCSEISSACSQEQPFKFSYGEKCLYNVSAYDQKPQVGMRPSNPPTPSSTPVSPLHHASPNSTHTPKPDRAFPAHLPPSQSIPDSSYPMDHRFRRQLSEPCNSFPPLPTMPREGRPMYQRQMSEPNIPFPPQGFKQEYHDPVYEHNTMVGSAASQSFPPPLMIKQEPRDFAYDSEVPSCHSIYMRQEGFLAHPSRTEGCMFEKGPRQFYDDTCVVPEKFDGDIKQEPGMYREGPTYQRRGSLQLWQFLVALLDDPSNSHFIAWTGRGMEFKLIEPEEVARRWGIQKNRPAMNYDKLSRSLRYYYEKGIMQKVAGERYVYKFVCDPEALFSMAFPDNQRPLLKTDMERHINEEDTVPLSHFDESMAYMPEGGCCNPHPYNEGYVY
# Sequence of ETV6 (P41212 whole entry): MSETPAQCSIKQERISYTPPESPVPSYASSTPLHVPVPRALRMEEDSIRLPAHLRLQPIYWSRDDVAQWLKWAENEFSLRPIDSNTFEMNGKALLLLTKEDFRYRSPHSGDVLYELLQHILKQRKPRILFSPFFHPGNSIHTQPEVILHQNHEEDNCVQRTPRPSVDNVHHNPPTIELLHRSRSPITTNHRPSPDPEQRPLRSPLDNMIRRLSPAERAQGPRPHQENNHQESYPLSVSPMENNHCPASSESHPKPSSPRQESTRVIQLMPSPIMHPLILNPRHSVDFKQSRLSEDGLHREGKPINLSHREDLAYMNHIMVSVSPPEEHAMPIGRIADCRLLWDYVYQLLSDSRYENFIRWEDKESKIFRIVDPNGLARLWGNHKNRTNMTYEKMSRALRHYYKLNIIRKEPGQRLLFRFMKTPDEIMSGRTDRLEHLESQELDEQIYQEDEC
# Sequence of ETV5 (P41161 whole entry): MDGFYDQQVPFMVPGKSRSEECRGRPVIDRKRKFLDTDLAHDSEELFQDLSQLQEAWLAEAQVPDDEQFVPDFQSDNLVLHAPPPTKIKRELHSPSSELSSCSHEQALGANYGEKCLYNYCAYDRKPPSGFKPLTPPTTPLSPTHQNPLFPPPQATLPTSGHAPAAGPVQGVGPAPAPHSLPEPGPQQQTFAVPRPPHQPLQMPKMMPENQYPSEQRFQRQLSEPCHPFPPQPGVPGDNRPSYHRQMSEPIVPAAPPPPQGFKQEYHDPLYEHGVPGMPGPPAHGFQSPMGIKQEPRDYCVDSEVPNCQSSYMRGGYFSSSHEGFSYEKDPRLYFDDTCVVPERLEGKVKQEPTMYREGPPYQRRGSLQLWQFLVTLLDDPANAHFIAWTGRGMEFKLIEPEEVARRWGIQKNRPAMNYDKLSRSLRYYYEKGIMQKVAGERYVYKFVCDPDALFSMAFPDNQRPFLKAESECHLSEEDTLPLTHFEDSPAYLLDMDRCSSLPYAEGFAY
# Sequence of HSF1 (Q00613 whole entry): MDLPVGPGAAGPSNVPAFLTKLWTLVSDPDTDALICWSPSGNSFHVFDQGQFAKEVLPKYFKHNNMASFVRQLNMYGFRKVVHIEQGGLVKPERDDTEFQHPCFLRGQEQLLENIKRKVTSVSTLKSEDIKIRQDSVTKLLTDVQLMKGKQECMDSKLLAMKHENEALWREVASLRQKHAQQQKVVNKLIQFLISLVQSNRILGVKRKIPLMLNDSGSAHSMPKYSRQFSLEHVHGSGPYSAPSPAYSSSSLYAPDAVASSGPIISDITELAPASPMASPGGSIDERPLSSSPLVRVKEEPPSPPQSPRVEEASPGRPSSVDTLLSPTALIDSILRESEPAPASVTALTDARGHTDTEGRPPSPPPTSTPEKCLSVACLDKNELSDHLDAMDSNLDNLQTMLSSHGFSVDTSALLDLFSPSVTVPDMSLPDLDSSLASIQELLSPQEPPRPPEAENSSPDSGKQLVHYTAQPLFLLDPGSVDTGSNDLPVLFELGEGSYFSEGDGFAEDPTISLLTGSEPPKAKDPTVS
sequence,measurement,setting,value
TTCATT,binding signal,FEV,"1.23 fold enrichment (6-mer frequency, TF over GST control)"
same,binding signal,ETV5,"1.29 fold enrichment (6-mer frequency, TF over GST control)"
same,binding signal,HSF1,"1.12 fold enrichment (6-mer frequency, TF over GST control)"
same,binding signal,SPIC,"1.37 fold enrichment (6-mer frequency, TF over GST control)"
same,binding signal,ELF4,"1.21 fold enrichment (6-mer frequency, TF over GST control)"
same,binding signal,ELK4,"1.29 fold enrichment (6-mer frequency, TF over GST control)"
same,binding signal,ETV2,"1.17 fold enrichment (6-mer frequency, TF over GST control)"
same,binding signal,ELF3,"1.12 fold enrichment (6-mer frequency, TF over GST control)"
same,binding signal,CRX,"1.15 fold enrichment (6-mer frequency, TF over GST control)"
same,binding signal,ETV1,"1.21 fold enrichment (6-mer frequency, TF over GST control)"
same,binding signal,ERF,"1.31 fold enrichment (6-mer frequency, TF over GST control)"
same,binding signal,ETV3L,"1.3 fold enrichment (6-mer frequency, TF over GST control)"
same,binding signal,ETS2,"1.27 fold enrichment (6-mer frequency, TF over GST control)"
same,binding signal,SPDEF,"1.24 fold enrichment (6-mer frequency, TF over GST control)"
same,binding signal,ETV7,"1.23 fold enrichment (6-mer frequency, TF over GST control)"
same,binding signal,ELF5,"1.18 fold enrichment (6-mer frequency, TF over GST control)"
same,binding signal,ETV3,"1.16 fold enrichment (6-mer frequency, TF over GST control)"
same,binding signal,ETV6,"1.18 fold enrichment (6-mer frequency, TF over GST control)"
